# BoNT-F LC inh – BoNT/F light chain protease inhibitors, primary screen, biochemical, flow cytometry, MLPCN library | Botulinum neurotoxin type F light chain protease (Clostridium botulinum) | Multiplex microsphere protease cleavage assay | inhibition, % at 10 µM | 0.22% of 360,000 active | AID 588497, 2011; in the data active = inhibition above about 35%, passing the limit was not always enough; inconclusive = no clear call, values can overlap the other calls; note: plate controls were buffer without enzyme for full effect and enzyme alone for no effect
# Autofluor counter – counter-screen for toxin protease inhibitors: compound fluorescence; compound autofluorescence counterscreen, microsphere flow cytometry; stronger effect = higher value; fluorescence intensity (concentration not given with the values); 3.1% of 360,000 active; in the data active = fluorescence intensity above about 16000; inconclusive = no clear call, values can overlap the other calls
# Anthrax LF inh2 – Bacillus anthracis LF protease inhibitors, primary screen, biochemical, multiplex microsphere, MLPCN library. Lethal factor (Bacillus anthracis), P15917. multiplex microsphere protease cleavage assay. inhibition, % at 10 µM. 0.12% of 360,000 active. AID 588501, 2011; note: plate controls were buffer without enzyme for full effect and enzyme alone for no effect
# SSB-PriA inh – inhibitors of Klebsiella pneumoniae PriA binding to SSB C-terminal tail, primary screen, biochemical, AlphaScreen. PriA–SSB C-terminal tail interaction (Klebsiella pneumoniae). AlphaScreen SSBct-PriA binding, biotinylated peptide. inhibition, % at 33 µM. 0.6% of 430,000 active. AID 1272365, 2023; in the data active = inhibition mostly above about 37%, no sharp cut-off; inactive = mostly below about 20%;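 note: plate controls were negative control peptide for no effect and reference peptide for full effect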
# BoNT A protease – BoNT/A light chain protease inhibitors, primary screen, biochemical, flow cytometry, MLPCN library. Botulinum neurotoxin type A light chain protease (Clostridium botulinum A str. ATCC 3502). multiplex microsphere protease substrate cleavage. inhibition, % at 10 µM. 0.17% of 360,000 active. AID 588499, 2011; note: plate controls were buffer without enzyme for full effect and enzyme alone for no effect
# * hit, by the source's call; u = inconclusive; x = no result given. In the library only some 3.1% were active in any assay of this set; here they are far more common. Cut-off read from the data, not from the text of the source, unless noted: active = inhibition above about 30%; inconclusive = no clear call, values can overlap the other calls; inactive = below that.
SMILES,BoNT-F LC inh,Autofluor counter,Anthrax LF inh2,SSB-PriA inh,BoNT A protease
COc1ccc(CCCc2nnc(SCC(=O)Nc3cc(C)c(C)cc3Br)o2)cc1,-4,21054*,-1,-7,-1
CCN(CC)CCn1c(=N)n(CCOc2ccccc2)c2ccccc21,-10,25371*,-12,-21,u
N#Cc1c(NC(=O)CSC2=NCCS2)sc2c1CCCC2,-3,16243*,-1,-8,0
O=C(NCCc1ccccn1)c1n[nH]c(=O)c2ccccc12,-4,22070*,-1,3,-3
COc1ccccc1CNc1nc2nc(C)c(Cl)c(=O)n2[nH]1,1,21476*,-4,-10,u
O=C(O)Cn1cc(C(=O)c2ccccc2F)c2ccccc21,u,3712,11,12,-3
COc1ccc(CN2CCN(C(=O)c3cc(OC)c(OC)c(OC)c3)CC2)cc1OC,6,22314*,-4,0,u
Nc1cc(=O)nc(SCC(=O)N(C2CCCCC2)C2CCCCC2)n1-c1ccccc1,-3,16646*,1,12,u
Cc1noc(C)c1C(=O)Nc1sc(C)c(-c2ccccc2)c1C#N,3,22924*,-2,7,u
COC(=O)c1sc(=S)n(-c2cc(F)ccc2F)c1N,-2,19767*,0,9,-1
CC1=C(C(N)=O)[C@H](c2ccccc2F)n2nc(-c3cccc(Cl)c3)nc2N1,x,x,x,-10,x
CCN1C(=O)C(=Cc2ccc(C)s2)C(=O)N(CC)C1=S,7,3018,28,-2,69*
O=C(Cc1ccccc1)NCc1n[nH]c(=S)n1-c1ccc([N+](=O)[O-])cc1,x,x,x,-13,x
O=S(=O)(c1ccc(F)cc1)N1CCN(c2ccccc2)CC1,-1,20200*,0,-5,0
O=C(N1CCOCC1)n1nnc2ccccc21,-2,22842*,0,-22,-1
COc1cccc(C(=O)N2CCN(Cc3nc(C4CC4)cs3)CC2)c1OC,x,x,x,-12,x
O=C(Oc1ccc(/C=C/C(=O)N2CCc3ccccc32)cc1)c1ccccc1F,x,x,x,9,x
CCOC(=O)c1cnc(-n2nc(C)cc2C)nc1Nc1cccc(C(=O)O)c1,3,21795*,1,-1,1
CCN1CNC(=S)N(c2cccc(C)c2C)C1,-3,20115*,-2,-13,u
Cc1ccc(S(=O)(=O)c2cc3c(=O)n4ccccc4nc3n(CCc3ccccc3)c2=N)cc1,9,6600,1,-6,1
Cc1ccc(S(=O)(=O)N/N=C/c2cccc([N+](=O)[O-])c2)cc1,4,1969,-1,x,1
O=C(COc1cccc2ccccc12)NCCOc1ccc2nnc(-c3ccccc3)n2n1,x,x,x,-5,x
C=CCN1C(=O)C(C)(C)COc2ccc(NS(C)(=O)=O)cc21,x,x,x,-11,x
CCN(CC)CCN(C(=O)c1ccc2ccccc2c1)c1nc2ccc(OC)cc2s1,-11,6257,-3,31,-4
COC(=O)c1c(NC(=O)CCCC(=O)O)sc2c1CCC2,1,22669*,0,73*,-1
SMILES,BoNT-F LC inh,Autofluor counter,Anthrax LF inh2,SSB-PriA inh,BoNT A protease
CCOc1ccc(N=C/C=C/c2ccccc2)c(O)c1,-72,3275,0,-4,35*
CCc1nc(SCC(=O)c2ccc(C)c(C)c2)n[nH]1,0,14899,-14,5,2
COCCN1CCn2c(nc3cc(NC(=O)Cn4nc(C)c5ccccc5c4=O)ccc32)C1,u,4333,-5,-2,1
COc1ccc(NS(=O)(=O)c2ccc(N3C(=O)CCC3=O)cc2)cc1,-4,24859*,-2,-12,-4
CCOC(=O)c1nnn(-c2nonc2N)c1CNC(C)C,1,21205*,-2,-3,u
CC(=O)c1cccc(NC(=O)NC(C)C2CCCO2)c1 (configuration not stated),9,4351,-3,-13,-1
c1ccc(-c2nc(NCC3CCCO3)c3oc4ccccc4c3n2)cc1 (configuration not stated),-1,23676*,-3,-9,u
COc1cccc2cc(C(=O)Nc3ccc(S(=O)(=O)NCC4CCCO4)cc3)c(=O)oc12 (configuration not stated),-118,24536*,-32,1,-24
O=C(Cn1ncn2nc(-c3ccccc3)cc2c1=O)N1CCN(c2ccccc2F)CC1,x,x,x,-5,x
COc1cccc(C2c3c(oc4cc(C)c(C)cc4c3=O)C(=O)N2CCN(C)C)c1OC (configuration not stated),x,x,x,-16,x
Brc1ccc(CSc2nccn2-c2ccccc2)cc1,22,3491,0,59*,1
CC1C(c2ccccc2)C(C#N)(C#N)C2(C#N)C(=O)NC1(N)C2C (configuration not stated),-50,37669*,-10,-3,-29
COc1ccc(OC)c(/C=C2\SC(=S)N(Cc3cccnc3)C2=O)c1,13,3135,21,-4,42*
COc1ccc(S(=O)(=O)N2CCn3cccc3[C@H]2c2ccc(Cl)cc2Cl)cc1C,x,x,x,-7,x
CN1CC(c2ccc(Cl)c(Cl)c2)[C@@]2(COc3ccccc3C2=O)[C@@]12C(=O)Nc1ccccc12 (some centres not stated),-4,20876*,-2,x,-1
O=C1c2cccc3c(N4CCCCC4)ccc(c23)C(=O)N1c1ccccn1,16,3209,-2,-12,1
Cc1cc(C(F)F)n2nc(C(=O)Nc3ccccc3Br)nc2n1,0,20530*,-4,-7,0
S=c1[nH]c2ncccc2o1,2,22317*,1,-5,0
COc1ccc2c(c1)O/C(=C\c1sccc1C)C2=O,40*,2448,1,-1,12
Cc1nc2ccc3nc(NC(=O)Cc4ccc(S(C)(=O)=O)cc4)sc3c2s1,x,x,x,-4,x
O=C(c1ccc2c(c1)OCO2)N1CCS[C@H](c2ccco2)CC1,x,x,x,1,x
CC(C)(C)/C(O)=C(/C#N)c1nc2ccccc2[nH]1,-6,23471*,-1,x,u
Cc1ccc2c(c1)N(CC(=O)c1cccc(Cl)c1)C(=O)C(C)O2 (configuration not stated),-2,23986*,-4,-15,-2
Cc1nc(SCC(=O)Nc2c(C)n(C)n(-c3ccccc3)c2=O)[nH]c(=O)c1Cc1ccccc1,11,10493,0,-2,1
Cc1cc(C)cc(CC2CC(=O)N(c3ccc(Cl)cn3)C2=O)c1 (configuration not stated),1,22513*,-4,-19,1
O=C1CCCc2ccccc2N1Cc1ccccc1,-1,5752,-9,-3,0
FC(F)(F)c1cnc(N2CCC(=NOCc3ccc(Cl)cc3)CC2)c(Cl)c1,7,15078,0,-17,4
C[C@@H](Cc1ccoc1)NC(=O)Nc1ccc2c(c1)OCO2,x,x,x,-2,x
COC(=O)[C@H](Cc1ccccc1)NC(=O)NCc1cccs1,14,19692*,2,-20,10
